# IL1B secr inh: inflammasome signaling inhibition, IL-1 beta readout. AID 743279. THP-1 LPS/ATP IL-1B secretion, AlphaLISA, 16 h; stronger effect = lower value. 360,000 tested, 4.7% active. activity change, % at 57.5 µM; in the data active = activity change below about -50%; inconclusive = mostly about -30% to -49%
#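 Secreted IL-1B measured by AlphaLISA bead assay after 16 h compound exposure of THP-1 cells; compounds (final up to 57.5 uM) added 1 h before LPS (250 ng/mL) and ATP (1.25 mM) stimulation; lower signal means less secretion.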
# HT1080NT lethal: kills 2HG-producing HT-1080-NT fibrosarcoma cells; 360,000 tested, 1.6% active; HT-1080-NT fibrosarcoma viability, CellTiter-Glo ATP luminescence, 48 h; Potency, µM (highest dose often 46.1 µM), inactives show at the top dose activity, negative = less viability, usual class: cytotoxic;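 note: NT is the 2HG producing partner of a matched IDH1 knockdown line; potency is the fitted concentration of half-maximal effect; 0% = DMSO-treated cells and -100% = media-only wells without cells; nearly all actives have a fitted effect of over 55% in size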
#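 Viability of the 2HG-overproducing fibrosarcoma line after 48 hours of compound exposure at 37 degrees C was determined by luminescence with CellTiter-Glo, and concentration-effect curves were then fitted and categorized.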
# HT1080 IDH1KD tx: kills HT-1080 cells with IDH1 knockdown; HT-1080 IDH1 knockdown viability, ATP luminescence, 48 h; Potency, µM (highest dose often 46.1 µM), for inactives: at the highest dose activity, negative = toxicity, usual class: cytotoxic; 360,000 tested, 2% active; AID 686971;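 note: potency is the fitted concentration of half-maximal effect; 0% = DMSO wells and -100% = cell-free medium wells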
#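 % activity derives from luminescence (CellTiter-Glo), normalised to DMSO and no-cell wells. HT-1080-IDH1KD cells, 750/well, had 48 h compound exposure at 37 °C.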
# TDP1 cell noCPT: qHTS for Inhibitors of human tyrosyl-DNA phosphodiesterase 1 (TDP1): qHTS in cells in absence of CPT; DT40 Tdp1-/- hTDP1 cells, no CPT, ATP luminescence, 48 h; Potency, µM (top dose mostly 46.2 µM), for inactives: at the top dose activity change, negative = growth inhibition, most hits filed as inhibitors; 420,000 tested, 15% active; AID 686978, 2013; note: potency is the fitted concentration of half-maximal effect; nearly all actives have a fitted effect of over 55% in size
#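 Chicken DT40 Tdp1-/- cells stably complemented with human TDP1 were seeded at 400 cells/well with DMSO in place of 20 nM camptothecin. After compound pinning, cells grew at least 48 hr at 37 °C; viability read by CellTiter-Glo luminescence.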
# DT40 TDP1 CPT: DT40-hTDP1 cell growth loss with CPT. Potency, µM (highest dose often 46.2 µM), without a hit: top-dose activity change, negative = growth inhibition, most hits filed as inhibitors. 420,000 tested, 12% active. chicken DT40 Tdp1-/-;hTDP1 cells + 20 nM CPT, ATP luminescence, 48 h; note: potency is the fitted concentration of half-maximal effect; nearly all actives have a fitted effect of over 55% in size
#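 Chicken DT40 Tdp1-/- cells stably complemented with human TDP1 were seeded at 400 cells/well in medium containing 20 nM camptothecin, exposed to pin-transferred compounds, and grown at 37 °C for at least 48 hr. Viability was read as ATP luminescence.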
# The depositor's hits bear a star; ? = inconclusive; nt = not tested or not shown; [ ] = dose if it differs, or a comment. Hits are enriched below; roughly 19% of the tested compounds scored in any of these assays. Unless noted, calls come from the whole dose curve; as a rule, active = well fitted curve in the direction sought with a large enough effect; inconclusive = small, poorly fitted or top-dose-only effect, or another doubt; inactive = no such curve, though single readings can be large; an effect the other way counts as inactive or inconclusive. Unless noted, % is set by controls: 0 for no effect and ±100 for the full control effect.
SMILES,IL1B secr inh,HT1080NT lethal,HT1080 IDH1KD tx,TDP1 cell noCPT,DT40 TDP1 CPT
COc1ccccc1NC(=O)Cn1nc(C)n2cccc2c1=O,0,-4%,-14%,-10%,-5%
Cc1ccc(C)c(N2CCN(C(=O)Cn3cnc4sc(C)c(S(=O)(=O)N5CCN(c6ncccn6)CC5)c4c3=O)CC2)c1,nt,nt,nt,9.2µM*,18µM*
COc1ccc(C(=O)NC(CCSC)C(=O)NCc2nnc3ccccn23)cc1 (stereo unspecified),-11,7%,7%,-2%,?
CCOC(=O)[C@]12CCCC=C1N(CCc1ccc(OC)c(OC)c1)C(=O)[C@H](CC(=O)NCCc1ccccc1OC)C2,-3,-18%,-20%,16µM*,13µM*
Cc1cc(/C=N/NC(=O)c2cccc([N+](=O)[O-])c2)c(C)n1-c1ccc(Cl)cc1Cl,-61*,-18%,-20%,?,?
CCN(CC)CCN1c2ccccc2Sc2ccc3ccccc3c21,-74*,?,?,16µM*,-17%
Cc1ccc(-n2ncc(C(=O)NC3CCN(Cc4ccccc4)CC3)c2C2CCN(C(=O)OC(C)(C)C)CC2)cc1C,nt,nt,nt,15µM*,21µM*
CCc1nc2sc3c(c2c(=S)[nH]1)CC(C)(C)OC3,28,-9%,-8%,?,?
COc1cccc(C2c3cc4c(cc3OC(NNC(N)=O)C2C)OCO4)c1O (stereo unspecified),33,4.6µM*,6.5µM*,4.1µM*,4.6µM*
COCCCNC(=O)C1CCC(Cn2c(=O)c3sccc3n(Cc3ccc(F)cc3)c2=O)CC1 (stereo unspecified),nt,nt,nt,-24%,-29%
CCOc1ccc(CNC(=O)CSc2c3c(nc4ccc(Cl)cc24)CCCC3)cc1,nt,nt,nt,-25%,-28%
NC(=O)C1CCN(c2nc(-c3ccccc3)nc3c2oc2ccccc23)CC1,-71*,?,4%,?,?
CCc1c(C)nc2cc(-c3ccc(OC)c(OC)c3)nn2c1N1CCCC1,?,?,-21%,23µM*,?
Cc1ccc(Nc2c(-c3ccc(C)cc3)nc3c(C)cccn23)cc1,nt,nt,nt,?,15µM*
COc1ccc2oc(C(=O)OCC(=O)N3CCCC(C)C3)c(C)c2c1 (stereo unspecified),-2,1%,-4%,-4%,-15%
O=C1CC[C@@H](O)CCN1CC[C@H](Sc1ccc(Br)cc1)c1ccccc1,-17,12%,12%,10µM*,23µM*
c1csc(CNc2nc(CN3CCCC(c4nc5ccccc5o4)C3)nc3ccccc23)c1 (stereo unspecified),nt,nt,nt,?,11%[9.04 µM]
C=CCn1c(COc2ccccc2F)nnc1SCCN1C(=O)c2ccccc2C1=O,-21,0%,-3%,?,-4%
O=C(O)c1ccccc1/C=N/Nc1ccc(S(=O)(=O)N2CCCC2)cc1[N+](=O)[O-],6,13µM*,?,4%,3%
Cc1ccc(OC(C)c2nnc(N)s2)cc1Cl (stereo unspecified),2,0%,-19%,?,21µM*
O=C1NN=C2CCCCCCC12 (stereo unspecified),0,-3%,?,-11%,-1%
O=C(Nc1ccccc1Cl)c1ccc(-n2cccn2)c([N+](=O)[O-])c1,-83*,2%,-3%,-16%,2%
O=C(NCCN1C(=O)S/C(=C\c2ccccc2)C1=O)c1cc(S(=O)(=O)N2CCOCC2)c(Cl)cc1Cl,-17,-11%,-14%,4.1µM*,21µM*
CCCS(=O)(=O)N1CCN(Cc2ccc3c(c2)c2ccccc2n3CC)CC1,?,?,?,?,21µM*
COc1cc(/C=N/NC(=O)c2cccc([N+](=O)[O-])c2)cc(OC)c1O,-4,-1%,0%,?,-23%
SMILES,IL1B secr inh,HT1080NT lethal,HT1080 IDH1KD tx,TDP1 cell noCPT,DT40 TDP1 CPT
O=C(CSc1nc2ccc(Nc3nc(N4CCOCC4)nc(N4CCOCC4)n3)cc2s1)Nc1ccccc1Cl,0,?,-28%,?,21µM*
CSc1ccc(N2CCN(CCCNC(=O)Nc3ccccc3F)CC2)cc1,-22,7%,-1%,?,?
CC12CCC(=O)N1C(C(=O)OCc1c(Cl)cccc1Cl)CS2 (stereo unspecified),-13,-7%,1%,-22%,-2%
O=C(N/N=C/c1cccc(OC(=O)c2cccc(Br)c2)c1)c1cccnc1,-8,4%,-2%,-3%,1%
CO[C@@H]1CN(C)C(=O)c2cc(NC(=O)NC3CCCCC3)ccc2OC[C@@H](C)N(CCc2ccccc2)C[C@@H]1C,-6,?,?,?,16µM*
CC1(C)OC2C(CO)OC(n3cnc4c(=S)nc[nH]c43)C2O1 (stereo unspecified),5,-25%,-25%,-1%,-2%
Cc1ccc(-c2csc(NC(=O)Cc3ccc(F)cc3)n2)o1,-65*,6%,6%,-11%,-6%
CCC(C)c1ccccc1N1CC(C(=O)NCCc2ccc(OC)c(OC)c2)CC1=O (stereo unspecified),2,-2%,-3%,?,1%
Cc1ccc(-c2cnc(C(O)c3cc(F)cc(Cl)c3)[nH]2)cc1 (stereo unspecified),34,?,?,?,?
Cc1c(CNCCc2ccc(S(N)(=O)=O)cc2)c(C(=O)O)c(C)n1Cc1ccc(Cl)cc1,nt,nt,nt,?,-1%
CCOC(OCC)c1nc(N)[nH]c(=O)c1CCCCc1ccccc1,36,-16%,-5%,16µM*,23µM*
CCN(C(=O)Cc1c(C(=O)O)n(C)c2ccccc12)c1ccc(F)cc1,19,14%,22%,4%,4%
Cn1c2ccccc2c2nnc(SCC(=O)Nc3cccc(O)c3)nc21,-8,-10%,-5%,?,?
O=C(c1ccc(Cl)cc1)N1CCC(O)(CSc2ccc(Cl)cc2Cl)CC1,-20,?,?,?,16µM*
Cc1ccc(C2C=C(c3ccccc3)Nc3nc(NS(=O)(=O)c4ccccc4)nn32)cc1 (stereo unspecified),nt,nt,nt,?,-59%
O=C(Nc1ccccc1Cl)c1cc(C2CCCN(S(=O)(=O)c3cccs3)C2)on1 (stereo unspecified),25,?,9%,-12%,-23%
CC1=C(C(=O)N(C)C)CC(CC(=O)NCCCCc2ccccc2)C(=O)N1CCC1=CCCCC1 (stereo unspecified),-10,4%,12%,?,?
O=C(c1cnc(N2CCOCC2)c2ccccc12)N1CCN(c2ccc(F)cc2)CC1,nt,nt,nt,?,15µM*
Cc1cc(C(=O)NCc2ccccc2Cl)c2c(C)nn(-c3cccc(F)c3)c2n1,nt,nt,nt,21µM*,?
